Reference: PubChem BioAssay
Values joined by “and” are separate entries in the source; they are usually repeats but may differ in a detail not shown here. Equal entries are not always repeated. Results filed as inconclusive are left out. Active and inactive are the calls of the source.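 How the source made its calls, unless noted: active means normalized viability below 100% at a tested concentration; inactive means the rest.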

Assays:
[1] = viability loss in pontine glioma line – cell-based, SU-DIPG-XVII, MIPE5.0, CellTiter-Glo, qHTS, dose response (AID 1347060; cut-off not given, nearly all actives have AC50 up to about 26 µM;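 on AC50: cells exposed to compound for 48 hours before viability readout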); details: CellTiter-Glo ATP luminescence
[2] = viability loss in pontine glioma line – cell-based, SU-DIPG-XIII, MIPE4.0, CellTiter-Glo, qHTS, dose response (AID 1347061; cut-off not given, nearly all actives have AC50 up to about 37 µM;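 further: cells exposed to compound for 48 hours before readout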); details: CellTiter-Glo ATP luminescence
[3] = viability loss in pontine glioma line – cell-based, JHH-DIPG-1, MIPE4.0, CellTiter-Glo, qHTS, dose response (AID 1347062; cut-off not given, nearly all actives have AC50 up to about 27 µM;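 on AC50: cells exposed to compound for two days before readout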); details: JHH-DIPG-1 viability, CellTiter-Glo ATP luminescence
[4] = viability loss in pontine glioma line – cell-based, SU-DIPG-IV, MIPE4.0, CellTiter-Glo, qHTS, dose response (AID 1347063; cut-off not given, nearly all actives have AC50 up to about 30 µM;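 further: compound exposure lasted 48 hours before the viability readout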); details: CellTiter-Glo ATP luminescence
[5] = viability loss in pontine glioma line – cell-based, SU-DIPG-XIII, MIPE5.0, CellTiter-Glo, qHTS, dose response (AID 1347064; cut-off not given, nearly all actives have AC50 up to about 23 µM;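 on AC50: cells exposed to compound for 48 hours before the viability read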); details: CellTiter-Glo ATP luminescence
[6] = viability loss in pontine glioma line – cell-based, SU-DIPG-XXV, MIPE5.0, CellTiter-Glo, qHTS, dose response (AID 1347065; cut-off not given, nearly all actives have AC50 up to about 26 µM;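 further: cells exposed to compound for 48 hours before ATP readout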); details: CellTiter-Glo ATP luminescence
[7] = growth inhibition of DIPG cells – cell-based, MIPE4.0 library, CellTiter-Glo luminescence, qHTS (AID 1347066; cut-off not given, nearly all actives have AC50 up to about 30 µM;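 further: cells exposed to compound for 48 hours before readout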); details: SU-DIPG-VI viability, CellTiter-Glo ATP luminescence
[8] = growth inhibition of DIPG cells – cell-based, MIPE5.0 library, qHTS (AID 1347068; cut-off not given, nearly all actives have IC50 up to about 30 µM;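 on IC50: cells exposed to compound for 48 hours before viability readout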); details: SU-DIPG-XXV viability
[9] = compounds altering HSF1 focus formation in cells – imaging, Selleck Cancer Library (AID 1347162; in the data active means plate-normalised HSF1 focus index below about 0.46); details: human cells, HSF1 nuclear foci imaging, at 10 µM; SSMD: measured here: HSF1 foci SSMD mean; cell count: measured here: cell number; plate-normalised HSF1 focus index: stronger effect = lower value
[10] = JHH-DIPG-1 glioma cell viability, MIPE5.0 library, CellTiter-Glo luminescence, qHTS (AID 1347067; cut-off not given, nearly all actives have AC50 up to about 26 µM;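 further: cells exposed to compound for 48 hours before readout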); details: JHH-DIPG-1 glioma viability, CellTiter-Glo ATP luminescence
[11] = viability loss with induced miR-34 in A549 – imaging, A549 dox-inducible miR-34, nuclei and caspase counts, primary screen (AID 1347080;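 active means compounds whose cell count with miR-34 switched on is under 0.7 times the count with it off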); details: A549 miR-34 inducible, Hoechst nuclei count, 48 h
[12] = MELAS cybrid and Rieske KO viability enhancers – cell-based, MELAS cybrids, Rieske KO mouse fibroblasts, CellTiter-Glo, primary screen (AID 1508586;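 active means mean z-score across replicates of 1.96 or higher in either the MELAS or the Rieske mutant cell line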;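 further: z relative to plate mean and SD of compound and empty wells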); details: low glucose
[13] = drug combination growth inhibition, ovarian cancer – cell-based, oncology-focused library, rucaparib conditional, profiling panel (AID 1508598); details: patient-derived ovarian cancer cells, CellTiter-Glo viability, 144 h, stronger effect = lower value
[14] = stronger effect = lower value, cell number ratio, induced over uninduced
[15] = measured here: relative caspase fold change +Dox/-Dox
[16] = measured here: total cells with miR-34 induction, stronger effect = lower value
[17] = measured here: total cells without miR-34 induction
[18] = MELAS cybrid survival, CellTiter-Glo 48 h, stronger effect = higher value
[19] = Rieske KO mouse fibroblast survival, CellTiter-Glo 72 h
[20] = at 0.000305 µM, OCI-C5x cells, with rucaparib 10 µM, 100% = cells with rucaparib alone
[21] = at 0.000305 µM, OCI-C5x cells, without rucaparib
[22] = at 0.000305 µM, OCI-P5x cells, with rucaparib 20 µM, 100% = cells with rucaparib alone
[23] = at 0.000305 µM, OCI-P5x cells, without rucaparib
[24] = at 0.00122 µM, OCI-C5x cells, with rucaparib 10 µM, 100% = cells with rucaparib alone
[25] = at 0.00122 µM, OCI-C5x cells, without rucaparib
[26] = at 0.00122 µM, OCI-P5x cells, with rucaparib 20 µM, 100% = cells with rucaparib alone
[27] = at 0.00122 µM, OCI-P5x cells, without rucaparib
[28] = at 0.00488 µM, OCI-C5x cells, with rucaparib 10 µM, 100% = cells with rucaparib alone
[29] = at 0.00488 µM, OCI-C5x cells, without rucaparib
[30] = at 0.00488 µM, OCI-P5x cells, with rucaparib 20 µM, 100% = cells with rucaparib alone
[31] = at 0.00488 µM, OCI-P5x cells, without rucaparib
[32] = at 0.0195 µM, OCI-C5x cells, with rucaparib 10 µM, 100% = cells with rucaparib alone
[33] = at 0.0195 µM, OCI-C5x cells, without rucaparib
[34] = at 0.0195 µM, OCI-P5x cells, with rucaparib 20 µM, 100% = cells with rucaparib alone
[35] = at 0.0195 µM, OCI-P5x cells, without rucaparib
[36] = at 0.0781 µM, OCI-C5x cells, with rucaparib 10 µM, 100% = cells with rucaparib alone
[37] = at 0.0781 µM, OCI-C5x cells, without rucaparib
[38] = at 0.0781 µM, OCI-P5x cells, with rucaparib 20 µM, 100% = cells with rucaparib alone
[39] = at 0.0781 µM, OCI-P5x cells, without rucaparib
[40] = at 0.313 µM, OCI-C5x cells, with rucaparib 10 µM, 100% = cells with rucaparib alone
[41] = at 0.313 µM, OCI-C5x cells, without rucaparib
[42] = at 0.313 µM, OCI-P5x cells, with rucaparib 20 µM, 100% = cells with rucaparib alone
[43] = at 0.313 µM, OCI-P5x cells, without rucaparib
[44] = at 1.25 µM, OCI-C5x cells, with rucaparib 10 µM, 100% = cells with rucaparib alone
[45] = at 1.25 µM, OCI-C5x cells, without rucaparib
[46] = at 1.25 µM, OCI-P5x cells, with rucaparib 20 µM, 100% = cells with rucaparib alone
[47] = at 1.25 µM, OCI-P5x cells, without rucaparib
[48] = at 5 µM, OCI-C5x cells, with rucaparib 10 µM, 100% = cells with rucaparib alone
[49] = at 5 µM, OCI-C5x cells, without rucaparib
[50] = at 5 µM, OCI-P5x cells, with rucaparib 20 µM, 100% = cells with rucaparib alone
[51] = at 5 µM, OCI-P5x cells, without rucaparib

COc1cc2ncnc(Nc3ccc(F)c(Cl)c3)c2cc1NC(=O)/C=C/CN1CCCCC1
1.69: SSMD [9]
6970: cell count [9]
inactive: outcome [2] | plate-normalised HSF1 focus index [9] 1.09
active: AC50 [1] 14.8 µM | AC50 [3] 18.7 µM | AC50 [4] 20.9 µM | AC50 [5] 18.6 µM | AC50 [6] 9.34 µM | AC50 [7] 20.9 µM | IC50 [8] 10.5 µM

CCCCCCCCc1ccc(CCC(N)(CO)CO)cc1
0.756 and 0.682: fold change [11, 15]
5440 and 7580: cell count [11, 16]
-0.433: z-score [12, 19]
active: AC50 [1] 10.5 µM | AC50 [2] 23.5 µM | AC50 [3] 9.35 µM | AC50 [4] 3.72 µM | AC50 [5] 18.6 µM | AC50 [6] 10.5 µM | AC50 [7] 23.5 µM | AC50 [10] 10.5 µM | viability [13, 26] 89.4% | viability [13, 27] 98% | viability [13, 30] 93.5% | viability [13, 34] 92.4% | viability [13, 38] 88.8% | viability [13, 39] 53.5% | viability [13, 46] 64% | viability [13, 47] 50.7% | viability [13, 48] 90.1% | viability [13, 50] 26% | viability [13, 51] 0.383%
5720 and 8490: cell count [11, 17]
3980: cell count [9]
-8.05: SSMD [9]
inactive: fold change [11, 14] 0.951 and 0.892 | plate-normalised HSF1 focus index [9] 0.589 | z-score [12, 18] -0.312 | viability [13, 20] 106% | viability [13, 21] 117% | viability [13, 22] 107% | viability [13, 23] 111% | viability [13, 24] 110% | viability [13, 25] 112% | viability [13, 28] 101% | viability [13, 29] 122% | viability [13, 31] 103% | viability [13, 32] 111% | viability [13, 33] 120% | viability [13, 35] 106% | viability [13, 36] 102% | viability [13, 37] 106% | viability [13, 40] 112% | viability [13, 41] 108% | viability [13, 42] 108% | viability [13, 43] 113% | viability [13, 44] 103% | viability [13, 45] 121% | viability [13, 49] 129%

CCOc1ccn(-c2ccc(F)cc2)c(=O)c1C(=O)Nc1ccc(Oc2ccnc(N)c2Cl)c(F)c1
active: AC50 [4] 18.7 µM | AC50 [6] 11.8 µM | viability [13, 26] 99.9% | viability [13, 42] 91.8% | viability [13, 46] 88.6% | viability [13, 47] 97.3% | viability [13, 50] 65.2% | viability [13, 51] 96.2%
2.9: SSMD [9]
-0.0407: z-score [12, 19]
7130: cell count [9]
0.507: fold change [11, 15]
inactive: outcome [1] | outcome [2] | outcome [3] | outcome [5] | outcome [7] | outcome [8] | fold change [11, 14] 1.21 | plate-normalised HSF1 focus index [9] 1.11 | z-score [12, 18] -0.348 | viability [13, 20] 118% | viability [13, 21] 124% | viability [13, 22] 109% | viability [13, 23] 129% | viability [13, 24] 125% | viability [13, 25] 134% | viability [13, 27] 120% | viability [13, 28] 113% | viability [13, 29] 120% | viability [13, 30] 103% | viability [13, 31] 117% | viability [13, 32] 116% | viability [13, 33] 118% | viability [13, 34] 101% | viability [13, 35] 114% | viability [13, 36] 110% | viability [13, 37] 138% | viability [13, 38] 107% | viability [13, 39] 116% | viability [13, 40] 129% | viability [13, 41] 128% | viability [13, 43] 106% | viability [13, 44] 135% | viability [13, 45] 120% | viability [13, 48] 133% | viability [13, 49] 135%
5080: cell count [11, 16]
4210: cell count [11, 17]
